Results reported in PubChem BioAssay (NCATS).
Several values for one entry are separate records, joined by “and”; a condition that tells them apart may be missing. Equal entries are not always repeated. Results filed as inconclusive are left out. Activity calls are given as the source filed them. Calls come from the whole dose curve; as a rule, active = well fitted curve in the direction sought with a large enough effect; inconclusive = small, poorly fitted or top-dose-only effect, or another doubt; inactive = no such curve, though single readings can be large; an effect the other way counts as inactive or inconclusive.

Legend:
[1] = qHTS assay for measurement of the activity of small molecule inhibitors on Zika virus induced Caspase-3 activity in human iPSC derived neural progenitor cells (hNPCs) (AID 1224857); note: nearly all actives have a fitted effect of over 65% in size
Method in brief: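 In medium with heparin 2 ug/ml and cyclopamine 2 uM, hNPCs (350 cells/well) received compound for one hour and then Zika virus at 2 FFU/cell; caspase activity was measured by Caspase-Glo 3/7 luminescence 6 h post-infection.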

[2] = qHTS assay for measurement of the activity of small molecule inhibitors on Zika virus induced Caspase-3 activity in human astrocytoma cells (AID 1224859)
Method in brief: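 A cell-based luminescent caspase-3/7 assay used SNB-19 cells infected with ZIKV (2 FFU/cell) for 6 h following 1 h compound pretreatment.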

[3] = P-glycoprotein substrates identified in KB-8-5-11 adenocarcinoma cell line, qHTS therapeutic library screen (AID 1346987); note: nearly all actives have a fitted effect of over 65% in size; note: potency is the fitted concentration of half-maximal effect
Method in brief: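 Steps: plate 500 KB-8-5-11 cells/well in DMEM + 10% FCS (colchicine removed); pin compounds in dose-response; incubate 72 h, 37 degree C, 5% CO2; add CellTiter-Glo, 5 min; read luminescence.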

[4] = NS1 protein of Zika virus - qHTS assay to identify small molecule inhibitors in human HEK 293 cells (AID 1347053); note: series mostly up to about 46 µM; nearly all actives have a fitted effect of over 55% in size
Method in brief: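 HEK 293 cells pretreated with compound for 1 h, then infected with ZIKV MR766 (MOI 0.5) for 24 h at 37 C. NS1 detected by TR-FRET with two anti-NS1 antibodies; normalized to uninfected (0%) and infected (100%) wells.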

[5] = qHTS of pediatric cancer cell lines to identify multiple opportunities for drug repurposing: Primary screen for TC32 cells (AID 1347089); note: nearly all actives have a fitted effect of over 60% in size; note: potency is the fitted concentration of half-maximal effect
Method in brief: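 Luminescent ATP read-out (CellTiter-Glo) of metabolically active TC32 cells after 48 h exposure. Concentration-response curves came from 11-point (MIPE, 0.78 nM–46 µM) or 8-point (NPC, 0.59 nM–46 µM) primary titrations; follow-up used 11 points.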

[6] = qHTS of pediatric cancer cell lines to identify multiple opportunities for drug repurposing: Primary screen for DAOY cells (AID 1347090); note: nearly all actives have a fitted effect of over 55% in size; note: potency is the fitted concentration of half-maximal effect
Method in brief: (§1)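 Eight- or eleven-point concentration series, 48 h treatment at 37 degrees C in growth media; readout CellTiter-Glo luminescence. Potency and efficacy were taken from the concentration-response curves.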

[7] = qHTS of pediatric cancer cell lines to identify multiple opportunities for drug repurposing: Primary screen for SJ-GBM2 cells (AID 1347091); note: potency is the fitted concentration of half-maximal effect
Method in brief: as §1

[8] = qHTS of pediatric cancer cell lines to identify multiple opportunities for drug repurposing: Primary screen for A673 cells (AID 1347092); note: nearly all actives have a fitted effect of over 45% in size; note: potency is the fitted concentration of half-maximal effect
Method in brief: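 Cell viability of A673 measured by CellTiter-Glo ATP luminescence after 48 hours compound exposure. Dilution series spanned 0.78 nM to 46 µM (MIPE, 11-point) or 0.59 nM to 46 µM (NPC, 8-point); bortezomib 2.3 uM positive control.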

[9] = qHTS of pediatric cancer cell lines to identify multiple opportunities for drug repurposing: Primary screen for BT-37 cells (AID 1347094); note: potency is the fitted concentration of half-maximal effect
Method in brief: (§2)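 Cells plated at 500-1,000/well in growth medium, compounds added after 5 h. MIPE tested at 11 points (from 0.78 nM), NPC at 8 points (from 0.59 nM). CellTiter-Glo luminescence after 48 h; concentration-response curves from primary screen.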

[10] = qHTS of pediatric cancer cell lines to identify multiple opportunities for drug repurposing: Primary screen for NB-EBc1 cells (AID 1347095); note: potency is the fitted concentration of half-maximal effect
Method in brief: as §2

[11] = qHTS of pediatric cancer cell lines to identify multiple opportunities for drug repurposing: Primary screen for U-2 OS cells (AID 1347096); note: nearly all actives have a fitted effect of over 50% in size; note: potency is the fitted concentration of half-maximal effect
Method in brief: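 Cells (500-1,000/well) in growth media were settled 5 h at 37 degrees C, then given compounds for 48 h. Viability was read as CellTiter-Glo luminescence. Primary runs used MIPE at 11 points (0.78 nM-46 µM) and NPC at 8 points (0.59 nM-46 µM); follow-ups used 11 points.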

[12] = qHTS of pediatric cancer cell lines to identify multiple opportunities for drug repurposing: Primary screen for SK-N-MC cells (AID 1347093); note: potency is the fitted concentration of half-maximal effect
Method in brief: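 Metabolically active cells were quantified by ATP-dependent luminescence (CellTiter-Glo, 15 min at room temperature) following 48 h treatment. Cells had been plated at 500-1,000 per well and settled for 5 h beforehand.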

Measured: Potency

CC(C)C[C@H](NC(=O)CNC(=O)[C@H](Cc1ccc(O)cc1)NC(=O)[C@H](CO)NC(=O)[C@H](Cc1c[nH]c2ccccc12)NC(=O)[C@H](Cc1cnc[nH]1)NC(=O)[C@@H]1CCC(=O)N1)C(=O)N[C@@H](CCCN=C(N)N)C(=O)N1CCC[C@H]1C(=O)NCC(N)=O (stereo in doubt)
not listed: [12]
inactive: all other assays above

O=C(O)c1ccccc1Nc1cc(Cl)ccc1C(=O)O
active: [12] 8.2 µM
not listed: [6]
inactive: all other assays above

C[C@@]12CCC[C@H]1[C@@H]1CC[C@H]3C[C@@H](O)CC[C@]3(C)[C@H]1CC2
not listed: [8]
inactive: all other assays above

CC(=O)OC/C=C(C)/C=C/C=C(C)/C=C/C1=C(C)CCCC1(C)C
not listed: [8] | [12]
inactive: all other assays above

CN1C(=O)CC(C)(c2ccccc2)C1=O (centres undefined)
not listed: [12]
inactive: all other assays above

O=C(NN1CCCC1)NS(=O)(=O)c1ccc(Cl)cc1
not listed: [9]
inactive: all other assays above

CC(C)=CCC/C(C)=C/CC/C(C)=C/CCC(=O)OC/C=C(\C)CCC=C(C)C
not listed: [8] | [10]
inactive: all other assays above

Cc1cc2nc3ccc(=[N+](C)C)cc-3sc2cc1N
inactive: [1] | [2] | [4]
active: [3] 6.51 µM | [5] 2.97 µM | [6] 13.3 µM | [8] 10.6 µM | [12] 1.33 µM | [9] 17.4 µM | [10] 10.6 µM

CCCCC(CC)COC(=O)c1ccccc1C(=O)O (centres undefined)
not listed: [12]
inactive: all other assays above

Nc1nnnn1-c1ccccc1
not listed: [12]
inactive: all other assays above

Nc1c[n+](N2CCOCC2)no1
not listed: [12]
inactive: all other assays above

CC(=O)OCC[N+](C)(C)C
not listed: [7] | [8] | [9] | [12]
inactive: all other assays above

C[C@H](CN1CCCC1)C(=O)c1ccc(C(F)(F)F)cc1
not listed: [8]
inactive: all other assays above

O=C(Oc1ccccc1)c1cccc(C(=O)Oc2ccccc2)c1
not listed: [4] | [10]
inactive: all other assays above

CC(C(O)c1ccccc1)N(C)CCOC(c1ccccc1)c1ccccc1 (centres undefined)
active: [3] 14.6 µM
inactive: [1] | [2] | [4] | [5] | [10]

OC1(c2ccc(Cl)c(C(F)(F)F)c2)CCN(CCCC(c2ccc(F)cc2)c2ccc(F)cc2)CC1
inactive: [1] | [2]
active: [3] 23.1 µM and 20.6 µM | [5] 16.7 µM | [8] 10.6 µM | [12] 6.68 µM | [9] 11 µM | [11] 21.1 µM

CN1CCC(=C2c3ccccc3CCc3cccnc32)CC1
not listed: [5] | [10]
inactive: all other assays above

Oc1ccccc1
not listed: [5]
inactive: all other assays above

O=C(O)CNC(=O)CNC(=O)CNC(=O)CSC(=O)c1ccccc1
not listed: [5] | [8]
inactive: all other assays above

O=C(Nc1ccc(Cl)cc1)Nc1ccc(Cl)c(Cl)c1
inactive: [1] | [2] | [4]
active: [3] 6.51 µM | [7] 11.9 µM | [12] 18.8 µM

N#C/C(=C1/SC[C@@H](c2ccc(Cl)cc2Cl)S1)n1ccnc1
active: [12] 11.9 µM
inactive: [1] | [2] | [3] | [4] | [11]

CCCCCC(=O)O[C@]1(C(C)=O)CC[C@H]2[C@@H]3CCC4=CC(=O)CC[C@]4(C)[C@H]3CC[C@@]21C
active: [3] 10.3 µM | [6] 21.1 µM | [12] 13.3 µM
inactive: [1] | [2] | [5]

O=C(O)/C=C(\CC(=O)O)C(=O)O
not listed: [4] | [9] | [10]
inactive: all other assays above
